# Compound activity as filed in PubChem BioAssay.
# Compounds with a hit are over-represented: about 0.4% of the library has one in this group of screens.
# FMDV RLuc: FMDV antiviral activity by Renilla signal. FMDV replicon cells, Renilla luciferase signal. Potency, µM (titrated, usually from 57.5 µM), actives largely listed as inhibitors. hit rate 0.32% among 120,000; also: nearly all actives have a fitted effect of over 55% in size
# FMDV FLuc: antivirals against foot and mouth disease virus; FMDV antiviral cell assay, firefly luciferase signal; hit rate 0.23% among 120,000; Potency, µM (series often up to 57.5 µM), most hits filed as inhibitors; also: nearly all actives have a fitted effect of over 60% in size
# A number is an active result; i = inactive; ? = inconclusive; ! = not confirmed by another sample. Calls follow the shape of the full dose curve.
SMILES,FMDV RLuc,FMDV FLuc
O=C(Nc1ccc(Oc2ccccc2)cc1)c1cccc(CN2CCCC2=O)c1,7.94µM,?
COc1cc([C@@H]2CC(=O)C3=C(C2)Nc2[nH][nH]c(=O)c2[C@H]3c2ccc(N(C)C)cc2)cc(OC)c1OC,i,i
O=C(Nc1nc(C23CC4CC(CC(C4)C2)C3)cs1)c1ccncc1,8.9µM,14µM
COc1nc(C(=O)NCC(C)N(C)C)cc2ccccc12 (stereo not drawn),i,i
O=C(CCC1CCCCC1)Nc1ccc(F)cc1,i,i
CCCCCCCCCOc1cccc(CNc2cccc3ccccc23)c1,i,i
O=c1[nH]c(=O)n(Cc2ccccc2)c2c1C(C(F)(F)F)(C(F)(F)F)N=C(c1cccs1)N2,?,20µM
CCNC(=O)NC(=O)COC(=O)c1cc(-c2cccs2)nc2ccccc12,i,i
Cc1ccc(C)c(N2CCN(C(=O)C3CCN(c4nnc(-n5c(C)ccc5C)s4)CC3)CC2)c1,11.2µM,?
CSc1ccc(/C=N/Nc2cccc(Cl)c2)cc1,i,i
COc1ccc(-c2nc(SCc3cc(=O)c4cc(C)ccc4[nH]3)n[nH]2)cc1,?,i
O=C(Nc1cccnc1)c1ccc(SC(F)(F)F)cc1,i,i
Cc1ccccc1CN1CCC(N2CCCCCC2)CC1,?,25µM
N#Cc1ccnc(N2CCN(C(=O)Nc3ccccc3)CC2)c1,i,i
CCOC(=O)c1cccc(Nc2nc3ccccc3nc2NS(=O)(=O)c2ccccc2)c1,i,i
CN(C)S(=O)(=O)c1ccc(C(=O)OCc2csc(-c3ccccc3)n2)cc1,i,i
CC(/C=C/N(C)C)=C\C=[N+](C)C,4µM,8.9µM
Cc1cccc(Cn2c(NCCN3CCOCC3)nc3c2c(=O)n(C)c(=O)n3C)c1,i,i
N#Cc1cccnc1N1CCN(C(C(=O)O)c2c[nH]c3cc(Cl)ccc23)CC1 (stereo not drawn),i,i
CNc1nc2c(c(=O)n(C)c(=O)n2C)n1CC(O)COc1ccc(OC)cc1 (stereo not drawn),22µM,?
CCCCC(CC)CN=C(N)NC(N)=NCCCCCCN=C(N)NC(N)=NCC(CC)CCCC (stereo not drawn),28µM,?
Cc1cccc(Cn2c(NCCO)nc3c2c(=O)n(C)c(=O)n3C)c1,11µM,?
Cc1ccc2[nH]c(C)c(/C=C/c3cc[n+](C)cc3)c2c1,11µM,13µM
CCOc1ccc(NC(=O)C(C)Oc2cc(C)cc(C)c2)c2cccnc12 (stereo not drawn),i,i
CCOc1cc(/C=C/c2nc3ccccc3s2)ccc1O,i,i
COc1cc(-c2nc(-c3ccc(Br)cc3)no2)cc(OC)c1OC,i,0.4µM
O=C(NC1CCCC1)c1ccc2c(c1)N(Cc1ccccc1)C(=O)c1ccccc1S2,?,25.1µM
Cc1ccc(NC(=O)C2=C(c3ccccc3)NC(=S)NC2c2ccc(Br)cc2)cc1 (stereo not drawn),i,i
